Data on 1 sequence can be found in publication PMC7862700, “An all-to-all approach to the identification of sequence-specific readers for epigenetic DNA modifications on cytosine”.

Common to all, as to experiment: DAPPL (digital affinity profiling via proximity ligation, sequencing); 10 mM Tris-HCl pH 7.5, 50 mM NaCl, 1 mM DTT, 4% glycerol, room temperature, 30 min; GST-TFs on glutathione beads, 16-mer random dsDNA library, 0.1% formaldehyde crosslink after washing; high values mean tight binding
One test concerns the target T1, FEV (Homo sapiens, UniProt Q99581 1-238).
T1 sequence: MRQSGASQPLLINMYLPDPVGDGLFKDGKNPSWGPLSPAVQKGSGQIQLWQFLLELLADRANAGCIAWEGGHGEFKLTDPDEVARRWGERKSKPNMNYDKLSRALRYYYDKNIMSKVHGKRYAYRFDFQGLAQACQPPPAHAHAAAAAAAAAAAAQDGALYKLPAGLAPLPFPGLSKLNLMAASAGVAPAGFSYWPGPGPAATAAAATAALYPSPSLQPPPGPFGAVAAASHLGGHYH
To be noted: protein: recombinant; tags: N-terminal GST; dsDNA, one strand shown. In outline: (§1)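 Yeast served to express human transcription factors as GST fusions, which were then captured on glutathione beads and labelled with DNA barcodes. Pooled with a tag-only sample, they were incubated with 200 nmole of a 16-mer random double-stranded DNA library for 30 min at room temperature in Tris/NaCl/DTT/glycerol buffer, washed, crosslinked with 0.1% formaldehyde, ligated by proximity, amplified by PCR and sequenced. Dividing each hexamer's read frequency for a factor by its frequency for the tag-only sample gives the binding signal.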

A further test deals with ETV5 (Homo sapiens, UniProt P41161 1-510). The settings on record: protein: recombinant; tags: N-terminal GST; dsDNA, one strand shown. An outline of the steps: as §1
Sequence of ETV5 (P41161 whole entry): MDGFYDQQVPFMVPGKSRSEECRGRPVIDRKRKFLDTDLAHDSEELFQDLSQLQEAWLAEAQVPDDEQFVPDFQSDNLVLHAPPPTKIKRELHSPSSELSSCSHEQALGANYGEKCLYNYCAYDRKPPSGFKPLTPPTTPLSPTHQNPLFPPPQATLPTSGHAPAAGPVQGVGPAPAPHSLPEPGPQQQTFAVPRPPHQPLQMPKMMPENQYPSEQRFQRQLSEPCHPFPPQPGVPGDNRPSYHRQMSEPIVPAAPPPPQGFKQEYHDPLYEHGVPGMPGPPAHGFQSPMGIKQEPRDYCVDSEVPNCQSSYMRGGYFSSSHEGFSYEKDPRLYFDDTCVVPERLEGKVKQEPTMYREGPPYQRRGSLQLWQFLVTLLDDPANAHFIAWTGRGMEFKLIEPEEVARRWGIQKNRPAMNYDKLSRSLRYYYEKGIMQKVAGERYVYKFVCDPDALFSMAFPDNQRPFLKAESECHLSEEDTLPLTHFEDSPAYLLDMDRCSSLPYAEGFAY
The next test deals with HSF1 (Homo sapiens, UniProt Q00613 1-529). To be noted: protein: recombinant; tags: N-terminal GST; chain copies: 3; dsDNA, one strand shown. An outline of the steps:
as §1

The target in another test is T2, SPIC (Homo sapiens, UniProt Q8N5J4 1-248).
T2 sequence: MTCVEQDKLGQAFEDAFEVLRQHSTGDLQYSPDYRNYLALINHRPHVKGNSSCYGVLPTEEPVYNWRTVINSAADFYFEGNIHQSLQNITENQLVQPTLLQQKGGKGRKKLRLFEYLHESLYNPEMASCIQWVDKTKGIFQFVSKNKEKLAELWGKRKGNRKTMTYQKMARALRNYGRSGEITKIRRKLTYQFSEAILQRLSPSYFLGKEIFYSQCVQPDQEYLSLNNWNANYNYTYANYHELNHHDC
The settings on record: protein: recombinant; tags: N-terminal GST; dsDNA, one strand shown. An outline of the steps:
as §1

A further test deals with ELF4 (Homo sapiens, UniProt Q99607 1-663). The settings on record: protein: recombinant; tags: N-terminal GST; dsDNA, one strand shown. In outline:
as §1

Another test has as its target T3, ELK4 (Homo sapiens, UniProt P28324-2 1-405).
T3 sequence: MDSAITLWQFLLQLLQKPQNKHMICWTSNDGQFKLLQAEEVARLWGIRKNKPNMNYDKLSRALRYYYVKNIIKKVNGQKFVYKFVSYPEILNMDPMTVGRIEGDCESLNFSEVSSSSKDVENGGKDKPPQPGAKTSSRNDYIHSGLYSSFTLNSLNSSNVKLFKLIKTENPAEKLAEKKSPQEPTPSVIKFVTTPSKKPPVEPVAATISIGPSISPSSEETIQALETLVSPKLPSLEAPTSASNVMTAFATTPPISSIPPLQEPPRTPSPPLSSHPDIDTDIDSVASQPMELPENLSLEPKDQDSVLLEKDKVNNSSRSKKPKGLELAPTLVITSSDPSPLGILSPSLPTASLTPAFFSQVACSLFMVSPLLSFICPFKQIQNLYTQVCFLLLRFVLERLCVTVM
The settings on record: protein: recombinant; tags: N-terminal GST; dsDNA, one strand shown. An outline of the steps: as §1

Another test addresses T4, ETV2 (Homo sapiens, UniProt O00321 1-342).
T4 sequence: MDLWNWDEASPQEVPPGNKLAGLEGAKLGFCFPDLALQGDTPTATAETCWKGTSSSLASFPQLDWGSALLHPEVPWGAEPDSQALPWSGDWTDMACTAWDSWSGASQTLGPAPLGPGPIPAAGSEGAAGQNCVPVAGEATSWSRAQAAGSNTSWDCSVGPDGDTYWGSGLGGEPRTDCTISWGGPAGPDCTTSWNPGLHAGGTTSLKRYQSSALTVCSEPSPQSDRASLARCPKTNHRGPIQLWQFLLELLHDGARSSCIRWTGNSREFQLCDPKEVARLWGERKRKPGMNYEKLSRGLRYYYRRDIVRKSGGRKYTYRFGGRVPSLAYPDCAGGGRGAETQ
To be noted: protein: recombinant; tags: N-terminal GST; dsDNA, one strand shown. An outline of the steps: as §1

A further test concerns the target T5, ELF3 (Homo sapiens, UniProt P78545 1-371).
T5 sequence: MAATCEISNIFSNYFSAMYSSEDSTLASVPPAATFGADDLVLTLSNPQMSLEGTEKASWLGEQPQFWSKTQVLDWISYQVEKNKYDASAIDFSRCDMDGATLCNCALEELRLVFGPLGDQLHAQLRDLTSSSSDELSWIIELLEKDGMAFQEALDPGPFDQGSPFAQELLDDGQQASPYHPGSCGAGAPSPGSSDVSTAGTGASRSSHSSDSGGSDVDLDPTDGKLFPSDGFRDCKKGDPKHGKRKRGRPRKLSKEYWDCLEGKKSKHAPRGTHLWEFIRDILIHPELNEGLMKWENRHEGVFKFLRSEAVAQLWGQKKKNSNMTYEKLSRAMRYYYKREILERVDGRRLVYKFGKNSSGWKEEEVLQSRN
The settings on record: protein: recombinant; tags: N-terminal GST; dsDNA, one strand shown. An outline of the steps:
as §1

For the next test, the target named is CRX (Homo sapiens, UniProt O43186 1-299). The settings on record: protein: recombinant; tags: N-terminal GST; dsDNA, one strand shown. An outline of the steps:
as §1

The target in another test is ETV1 (Homo sapiens, UniProt P50549 1-477). To be noted: protein: recombinant; tags: N-terminal GST; dsDNA, one strand shown. In outline: as §1
Sequence of ETV1 (P50549 whole entry): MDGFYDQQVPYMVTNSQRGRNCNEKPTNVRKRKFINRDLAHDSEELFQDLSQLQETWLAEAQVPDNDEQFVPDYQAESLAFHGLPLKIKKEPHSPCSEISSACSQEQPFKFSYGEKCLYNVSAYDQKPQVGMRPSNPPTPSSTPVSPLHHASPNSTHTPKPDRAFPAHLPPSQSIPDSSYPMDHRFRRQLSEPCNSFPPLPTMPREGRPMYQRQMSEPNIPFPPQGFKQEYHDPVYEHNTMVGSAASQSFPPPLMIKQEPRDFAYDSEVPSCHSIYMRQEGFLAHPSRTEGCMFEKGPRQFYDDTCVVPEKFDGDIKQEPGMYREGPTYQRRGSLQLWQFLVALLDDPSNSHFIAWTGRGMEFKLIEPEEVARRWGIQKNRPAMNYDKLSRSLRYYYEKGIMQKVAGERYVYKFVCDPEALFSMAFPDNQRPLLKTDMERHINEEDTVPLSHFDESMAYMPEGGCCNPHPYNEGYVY
The next test deals with T6, ERF (Homo sapiens, UniProt P50548 1-548).
T6 sequence: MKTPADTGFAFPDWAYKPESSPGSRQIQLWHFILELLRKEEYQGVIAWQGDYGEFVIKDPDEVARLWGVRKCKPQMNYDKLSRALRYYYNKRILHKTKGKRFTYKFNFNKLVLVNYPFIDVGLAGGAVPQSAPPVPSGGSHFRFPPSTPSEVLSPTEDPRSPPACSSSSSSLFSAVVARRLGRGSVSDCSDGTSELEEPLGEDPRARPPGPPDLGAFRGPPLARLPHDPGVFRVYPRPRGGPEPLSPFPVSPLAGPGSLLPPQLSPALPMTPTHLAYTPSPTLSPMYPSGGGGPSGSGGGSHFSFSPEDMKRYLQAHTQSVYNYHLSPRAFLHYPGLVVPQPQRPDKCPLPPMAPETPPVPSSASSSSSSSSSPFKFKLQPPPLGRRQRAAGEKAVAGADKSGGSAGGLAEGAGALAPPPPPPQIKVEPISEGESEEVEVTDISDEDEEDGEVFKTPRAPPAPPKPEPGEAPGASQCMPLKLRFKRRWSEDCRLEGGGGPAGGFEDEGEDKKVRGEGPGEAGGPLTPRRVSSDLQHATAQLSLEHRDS
To be noted: protein: recombinant; tags: N-terminal GST; dsDNA, one strand shown. In outline:
as §1

Another test concerns the target T7, ETV3L (Homo sapiens, UniProt Q6ZN32 1-361).
T7 sequence: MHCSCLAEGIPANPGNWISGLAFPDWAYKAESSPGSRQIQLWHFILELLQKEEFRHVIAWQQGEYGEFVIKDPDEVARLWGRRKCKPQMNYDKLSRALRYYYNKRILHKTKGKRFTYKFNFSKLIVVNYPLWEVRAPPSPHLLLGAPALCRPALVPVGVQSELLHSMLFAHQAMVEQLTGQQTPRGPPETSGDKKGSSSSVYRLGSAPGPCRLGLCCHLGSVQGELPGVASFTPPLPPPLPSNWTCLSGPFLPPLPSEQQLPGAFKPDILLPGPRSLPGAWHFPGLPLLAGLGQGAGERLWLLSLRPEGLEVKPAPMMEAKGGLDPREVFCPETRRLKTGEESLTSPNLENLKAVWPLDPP
To be noted: protein: recombinant; tags: N-terminal GST; dsDNA, one strand shown. An outline of the steps: as §1

The target of the next test is T8, ETS2 (Homo sapiens, UniProt P15036 1-469).
T8 sequence: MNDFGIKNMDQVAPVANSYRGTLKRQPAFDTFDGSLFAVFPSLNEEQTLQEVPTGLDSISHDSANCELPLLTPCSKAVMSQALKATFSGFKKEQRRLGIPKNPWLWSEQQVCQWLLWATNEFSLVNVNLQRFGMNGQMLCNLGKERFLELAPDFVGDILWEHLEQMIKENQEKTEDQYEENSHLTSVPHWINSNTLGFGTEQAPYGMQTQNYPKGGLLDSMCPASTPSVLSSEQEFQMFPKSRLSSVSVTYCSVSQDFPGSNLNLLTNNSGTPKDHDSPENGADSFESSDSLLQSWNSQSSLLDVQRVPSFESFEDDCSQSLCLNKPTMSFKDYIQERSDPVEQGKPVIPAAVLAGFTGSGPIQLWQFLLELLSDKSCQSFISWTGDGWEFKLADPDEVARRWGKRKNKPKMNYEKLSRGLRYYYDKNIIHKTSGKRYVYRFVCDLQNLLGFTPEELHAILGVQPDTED
The settings on record: protein: recombinant; tags: N-terminal GST; dsDNA, one strand shown. An outline of the steps:
as §1

The target of a further test is T9, SPDEF (Homo sapiens, UniProt O95238 1-335).
T9 sequence: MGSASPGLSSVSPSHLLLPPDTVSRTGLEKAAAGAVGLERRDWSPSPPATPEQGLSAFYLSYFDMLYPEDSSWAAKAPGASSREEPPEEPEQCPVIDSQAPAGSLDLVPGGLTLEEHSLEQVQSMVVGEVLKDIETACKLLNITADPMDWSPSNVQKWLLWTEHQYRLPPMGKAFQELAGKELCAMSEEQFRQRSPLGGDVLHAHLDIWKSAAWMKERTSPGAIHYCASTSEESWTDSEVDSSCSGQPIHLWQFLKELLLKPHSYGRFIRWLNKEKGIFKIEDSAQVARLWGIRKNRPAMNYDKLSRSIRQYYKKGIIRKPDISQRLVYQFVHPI
To be noted: protein: recombinant; tags: N-terminal GST; dsDNA, one strand shown. In outline:
as §1

The target of a further test is T10, ETV7 (Homo sapiens, UniProt Q9Y603 1-341).
T10 sequence: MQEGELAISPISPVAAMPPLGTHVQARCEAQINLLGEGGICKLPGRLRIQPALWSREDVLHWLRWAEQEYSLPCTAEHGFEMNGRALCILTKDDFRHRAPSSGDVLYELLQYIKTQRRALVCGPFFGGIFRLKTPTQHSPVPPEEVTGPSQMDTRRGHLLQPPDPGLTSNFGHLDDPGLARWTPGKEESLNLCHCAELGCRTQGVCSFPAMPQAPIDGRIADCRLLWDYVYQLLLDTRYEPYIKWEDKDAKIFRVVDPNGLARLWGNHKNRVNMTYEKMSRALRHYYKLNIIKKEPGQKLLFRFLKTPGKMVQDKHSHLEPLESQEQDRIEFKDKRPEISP
The settings on record: protein: recombinant; tags: N-terminal GST; dsDNA, one strand shown. An outline of the steps: as §1

A further test concerns the target T11, ELF5 (Homo sapiens, UniProt Q9UKW6-2 1-255).
T11 sequence: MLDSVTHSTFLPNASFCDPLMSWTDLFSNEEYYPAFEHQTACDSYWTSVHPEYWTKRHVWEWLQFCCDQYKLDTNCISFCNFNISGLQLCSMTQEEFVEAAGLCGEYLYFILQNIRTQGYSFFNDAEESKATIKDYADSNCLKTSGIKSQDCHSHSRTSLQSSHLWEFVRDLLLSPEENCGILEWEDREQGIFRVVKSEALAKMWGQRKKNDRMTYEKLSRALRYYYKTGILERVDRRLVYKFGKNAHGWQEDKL
The settings on record: protein: recombinant; tags: N-terminal GST; dsDNA, one strand shown. In outline:
as §1

The target in another test is T12, ETV3 (Homo sapiens, UniProt P41162-2 1-143).
T12 sequence: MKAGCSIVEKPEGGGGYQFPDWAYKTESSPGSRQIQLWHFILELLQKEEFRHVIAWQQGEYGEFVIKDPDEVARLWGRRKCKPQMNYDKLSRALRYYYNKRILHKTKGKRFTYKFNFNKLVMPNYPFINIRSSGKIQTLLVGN
To be noted: protein: recombinant; tags: N-terminal GST; dsDNA, one strand shown. An outline of the steps: as §1

The target in the next test is ETV6 (Homo sapiens, UniProt P41212 1-452). The settings on record: protein: recombinant; tags: N-terminal GST; dsDNA, one strand shown. An outline of the steps: as §1
Sequence of ETV6 (P41212 whole entry): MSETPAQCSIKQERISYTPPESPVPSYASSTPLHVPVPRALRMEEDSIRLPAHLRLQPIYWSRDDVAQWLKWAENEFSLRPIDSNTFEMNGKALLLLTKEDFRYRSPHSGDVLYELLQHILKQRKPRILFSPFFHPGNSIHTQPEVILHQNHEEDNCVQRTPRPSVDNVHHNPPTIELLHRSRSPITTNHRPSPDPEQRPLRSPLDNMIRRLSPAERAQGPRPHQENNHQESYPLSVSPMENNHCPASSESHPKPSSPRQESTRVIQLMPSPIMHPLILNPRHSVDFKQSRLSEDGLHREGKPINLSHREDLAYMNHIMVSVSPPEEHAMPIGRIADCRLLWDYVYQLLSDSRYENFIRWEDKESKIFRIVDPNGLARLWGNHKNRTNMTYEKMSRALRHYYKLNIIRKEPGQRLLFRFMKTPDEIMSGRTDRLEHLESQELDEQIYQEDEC

Sequence of ELF4 (Q99607 whole entry): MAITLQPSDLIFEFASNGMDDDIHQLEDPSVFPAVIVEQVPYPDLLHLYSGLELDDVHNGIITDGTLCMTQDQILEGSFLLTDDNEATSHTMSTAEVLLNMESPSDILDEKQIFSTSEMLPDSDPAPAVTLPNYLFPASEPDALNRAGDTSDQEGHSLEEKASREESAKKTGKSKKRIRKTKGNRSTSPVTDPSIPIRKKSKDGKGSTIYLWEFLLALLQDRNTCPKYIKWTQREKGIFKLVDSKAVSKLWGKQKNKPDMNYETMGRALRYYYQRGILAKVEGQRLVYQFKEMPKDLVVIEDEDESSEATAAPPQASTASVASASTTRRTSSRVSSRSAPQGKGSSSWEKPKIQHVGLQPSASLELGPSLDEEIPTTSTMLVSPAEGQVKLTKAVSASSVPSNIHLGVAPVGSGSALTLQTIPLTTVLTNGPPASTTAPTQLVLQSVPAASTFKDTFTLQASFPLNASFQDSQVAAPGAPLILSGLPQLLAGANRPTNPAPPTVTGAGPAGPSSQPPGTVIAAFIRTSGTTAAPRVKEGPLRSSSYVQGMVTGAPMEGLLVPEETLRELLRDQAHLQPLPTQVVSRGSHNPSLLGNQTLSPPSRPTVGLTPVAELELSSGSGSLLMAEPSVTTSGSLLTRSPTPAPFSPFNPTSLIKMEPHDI
Sequence of CRX (O43186 whole entry): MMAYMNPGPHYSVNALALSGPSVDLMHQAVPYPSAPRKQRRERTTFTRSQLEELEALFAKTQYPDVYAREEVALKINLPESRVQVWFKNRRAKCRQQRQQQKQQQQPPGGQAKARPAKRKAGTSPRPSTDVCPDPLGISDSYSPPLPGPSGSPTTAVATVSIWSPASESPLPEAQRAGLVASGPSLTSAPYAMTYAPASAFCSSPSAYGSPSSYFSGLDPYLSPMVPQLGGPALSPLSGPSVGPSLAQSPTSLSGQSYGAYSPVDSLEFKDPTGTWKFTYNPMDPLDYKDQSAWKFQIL
Sequence of HSF1 (Q00613 whole entry): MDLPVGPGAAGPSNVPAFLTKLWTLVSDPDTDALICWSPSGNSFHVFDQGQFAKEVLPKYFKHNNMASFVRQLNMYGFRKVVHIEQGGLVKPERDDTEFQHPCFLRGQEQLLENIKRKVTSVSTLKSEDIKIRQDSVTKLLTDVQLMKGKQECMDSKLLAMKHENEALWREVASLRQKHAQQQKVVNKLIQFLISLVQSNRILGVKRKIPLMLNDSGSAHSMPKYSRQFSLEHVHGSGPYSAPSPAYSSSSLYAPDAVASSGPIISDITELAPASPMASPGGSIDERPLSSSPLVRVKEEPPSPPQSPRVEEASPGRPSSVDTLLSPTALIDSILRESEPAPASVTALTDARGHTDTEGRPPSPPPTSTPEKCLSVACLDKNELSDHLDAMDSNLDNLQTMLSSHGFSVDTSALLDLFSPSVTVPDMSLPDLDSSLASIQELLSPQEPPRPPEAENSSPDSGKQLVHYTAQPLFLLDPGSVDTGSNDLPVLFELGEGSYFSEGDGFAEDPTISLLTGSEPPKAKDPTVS

For the sequence CACGAT, the binding signal with FEV is 1.23 fold enrichment (6-mer frequency, TF over GST control); in the test with ETV5 it was 1.26 fold enrichment (6-mer frequency, TF over GST control); with HSF1 it was 1.27 fold enrichment (6-mer frequency, TF over GST control); in the test with SPIC, 1.55 fold enrichment (6-mer frequency, TF over GST control); with ELF4, 1.34 fold enrichment (6-mer frequency, TF over GST control); with ELK4 it was 1.24 fold enrichment (6-mer frequency, TF over GST control). For the same sequence, the binding signal with ETV2 was 1.17 fold enrichment (6-mer frequency, TF over GST control); with ELF3 it was 1.36 fold enrichment (6-mer frequency, TF over GST control); with CRX it was 1.39 fold enrichment (6-mer frequency, TF over GST control); with ETV1, 1.28 fold enrichment (6-mer frequency, TF over GST control); in the test with ERF, 1.29 fold enrichment (6-mer frequency, TF over GST control); with ETV3L, 1.23 fold enrichment (6-mer frequency, TF over GST control). Further, the binding signal is 1.24 fold enrichment (6-mer frequency, TF over GST control) in the test with ETS2; 1.26 fold enrichment (6-mer frequency, TF over GST control) with SPDEF; 1.32 fold enrichment (6-mer frequency, TF over GST control) in the test with ETV7; 1.17 fold enrichment (6-mer frequency, TF over GST control) in the test with ELF5; 1.29 fold enrichment (6-mer frequency, TF over GST control) with ETV3; 1.27 fold enrichment (6-mer frequency, TF over GST control) in the test with ETV6.
